This assay concerns the target Beta-2 adrenergic receptor (Homo sapiens) (UniProt P07550). As to the kind of experiment: ADRB2 activation measured by internalization – cell-based, FAP fluorogen, flow cytometry, cherry pick 1, dose response (AID 588763). In general terms: Flow cytometry measures light scatter and fluorescence of single cells or particles in a stream.

Entries with a potency or affinity are not part of this list. The source made the active and inactive calls. The rule behind the calls is not given here.

Sequence of Beta-2 adrenergic receptor (Homo sapiens) (P07550 whole entry, looked up): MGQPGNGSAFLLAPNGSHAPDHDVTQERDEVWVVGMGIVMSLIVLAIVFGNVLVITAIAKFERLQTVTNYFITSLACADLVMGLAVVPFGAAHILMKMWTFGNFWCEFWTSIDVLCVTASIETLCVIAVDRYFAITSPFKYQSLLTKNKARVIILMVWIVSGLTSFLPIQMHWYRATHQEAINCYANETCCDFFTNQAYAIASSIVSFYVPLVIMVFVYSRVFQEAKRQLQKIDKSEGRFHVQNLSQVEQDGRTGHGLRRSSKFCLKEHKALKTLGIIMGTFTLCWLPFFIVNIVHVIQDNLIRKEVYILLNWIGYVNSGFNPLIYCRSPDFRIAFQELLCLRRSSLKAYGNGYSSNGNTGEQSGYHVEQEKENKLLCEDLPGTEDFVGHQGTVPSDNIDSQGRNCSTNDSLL

On to `CCCC(=O)N1CCN(c2ccc(NC(=O)c3ccc([N+](=O)[O-])o3)cc2Cl)CC1`, for which the call was inactive.

Turning to `CN(CC(=O)N1CCN(c2ccc(F)cc2)CC1)S(=O)(=O)c1ccc(F)cc1`, the call was inactive.

For `COc1ccc(OC)c(S(=O)(=O)N(C)CC(=O)N2CCN(c3cccc(Cl)c3)CC2)c1`, the outcome was inactive.

Consider `COc1ccccc1N1CCN(C(=O)CN(C)S(=O)(=O)c2ccc(C)cc2)CC1`, for which the compound was called inactive.

`CC1CCCN(C(=O)C(C)Sc2nc(-c3ccccc3)cc(C(F)(F)F)n2)C1` (stereo unspecified): the outcome was inactive.

As to `COc1ccc(Cl)cc1NC(=O)COc1ccc(S(=O)(=O)N2CCOCC2)cc1C`, the outcome was inactive.

In the case of `CC(=O)c1ccc(NC(=O)c2ccc3c(Cl)c4c(nc3c2)CCCC4)cc1`, the call was inactive.

For `CCN(CC)S(=O)(=O)c1cc(C(=O)Nc2cc(Cl)ccc2N2CCN(C)CC2)ccc1Cl`, the call was inactive.

Consider `O=C(COc1ccc(S(=O)(=O)N2CCOCC2)cc1)Nc1ccccc1F`, for which the call was inactive.

Regarding `O=C(COc1ccc(S(=O)(=O)N2CCCCC2)cc1)Nc1ccccc1F`, the result was inactive.

With `COc1ccc(NC(=O)Cn2nnc(-c3ccccc3NC(=O)C3CC3)n2)cc1`, the outcome was inactive.

Consider `O=C(NC1CCc2ccccc21)c1cc(COc2cncc(Cl)c2)on1` (stereo unspecified), for which the compound was called inactive.

Consider `Cc1cc(S(=O)(=O)N2CCOCC2)ccc1OCC(=O)Nc1ccccc1F`, for which the compound was classed as inactive.

In the case of `O=C(Nc1ccc2oc(-c3ccccc3F)nc2c1)c1ccc2c(c1)OCCO2`, the compound was classed as inactive.

For `COC(=O)c1ccccc1NC(=O)Cn1nnc(-c2ccc(OC)cc2)n1`, the call was inactive.

With `COc1ccc(C(=O)Nc2nc3cc4c(cc3s2)OCCO4)c(OC)c1`, the outcome was inactive.

These data come from PubChem BioAssay AID588763 (NMMLSC, 2011).
